Assay results from PubChem BioAssay AID1489 (National Center for Advancing Translational Sciences (NCATS), 2009).
Records with an inconclusive call do not appear. Unmarked numbers belong to inactive results. Active and inactive are the calls of the source. Calls follow the shape of the dose curve; as a rule, active = well fitted antagonist curve with a large enough effect in the main read-out, with a control signal flat; inconclusive = small, poorly fitted or top-dose-only effect; inactive = no such curve, though single readings can be large or run the other way.

molecular target: Neuropeptide S receptor (Homo sapiens) (UniProt Q6W5P4); assay: Confirmation Concentration-Response Assay for Antagonists of the Neuropeptide S Receptor: Calcium Signal Transduction; conditions: CHO-NPSR cells, NPS-induced calcium flux, FDSS; series mostly up to 19.3 µM; activity change, negative = inhibition: at the top concentration
Sequence (Q6W5P4 whole entry, looked up): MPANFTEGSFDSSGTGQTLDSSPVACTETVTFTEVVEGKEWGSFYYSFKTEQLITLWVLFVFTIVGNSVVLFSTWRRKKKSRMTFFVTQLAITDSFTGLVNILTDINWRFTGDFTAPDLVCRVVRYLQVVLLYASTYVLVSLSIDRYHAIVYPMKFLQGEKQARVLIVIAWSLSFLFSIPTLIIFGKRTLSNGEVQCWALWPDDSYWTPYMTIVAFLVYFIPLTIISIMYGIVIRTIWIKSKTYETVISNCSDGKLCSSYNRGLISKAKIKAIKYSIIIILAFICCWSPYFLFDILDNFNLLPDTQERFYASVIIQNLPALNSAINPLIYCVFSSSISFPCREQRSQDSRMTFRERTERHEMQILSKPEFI
Excerpt: NIH Chemical Genomics Center [NCGC] NIH Molecular Libraries Probe Production centers Network [MLPCN] MLPCN Grant: X01-DA026210-01 Assay Submitter (PI): Heilig, Markus Alexander NCGC Assay Overview: Neuropeptide S receptor (NPSR), previously known as GPR154, is a recently de-orphanized G protein coupled receptor. Its endogenous ligand is the 20 amino acids peptide Neuropeptide S (NPS). […] NPS and its receptor are found in various tissues. Specifically they are highly expressed in brain areas that have been implicated in modulation of arousal, stress and anxiety. Central administration of NPS in mice produces an unusual profile of activity by inducing wakefulness and arousal, while at the same time suppressing anxiety. Therefore, NPSR may represent a novel drug target for the treatment of sleep and anxiety disorders. To identify NPSR antagonists, we developed a cell-based assay with transfected NPS receptor. NPS can stimulate the production of cAMP as well as release intracellular calcium in Chinese hamster ovary cells stably expressing NPS receptor. This change in intracellular calcium can be detected using a calcium indicator dye on a calcium imaging plate reader system (FDSS).
NCGC Assay Protocol Summary: A Chinese hamster ovary (CHO) cell line stably expressing the NPS receptor (CHO-NPSR) was obtained from Dr. Heilig lab at NIAAA and maintained in F-12 Kaighn's media (Invitrogen, Carlsbad, CA, 21127) supplemented with 10 % FBS, 100 units/ml penicillin, 100 ug/ml streptomycin and 250 ug/ml geneticin at 37C, 5% CO2 in a humidified atmosphere. Before the assay, aliquots of cells were frozen and stored at -135C. The assay was performed on a FDSS-7000 kinetic plate reader in 1536-well format. For both agonist (1-220s) and antagonist (221-400s) phases, the maximums of kinetic fluorescence responses were converted separately into text files using the instrument's software data export utility. Data for agonist response were normalized to the controls for basal activity (DMSO only) and 100% activation (NPS). […] AC50 values were determined from concentration-response data modeled with the standard Hill equation. NPS 1536-well FDSS assay protocol: (1) Frozen CHO-NPSR cells were thaw, washed once with fresh media and resuspended in F-12 Kaighn's media supplemented with 10 % FBS, 100 units/ml penicillin and 100 ug/ml streptomycin. Cells were plated at 3 ul/well (1200 cells) to black, clear-bottom, tissue-culture treated 1536-well plates, and then cultured at 37C, 5 % CO2 for 16 to 30 hours. (2) Add 3 ul of calcium dye (from High Performance PBX Calcium Assay Kit, BD Biosciences). The calcium dye was prepared according to the manufactory's instruction. (3) Incubation at 37C, 5 % CO2 for 60 to 120 min. (4) Load plates to FDSS-7000. The following steps were performed on FDSS-7000. (5) Record fluorescent background (Ex 480 nm, Em 520-560 nm) for 10 s. (6) Add 23 nl/well of compound in DMSO solution. The final titration for each compound was between 0.6 nM and 46 uM. Record agonist response for 210 s. (7) Add 2 ul of stimulation reagent (1X HBSS buffer, 0.1% BSA, 60 nM NPS). Record antagonist response for 140 s. Keywords: MLSMR, MLPCN, NIH Roadmap, qHTS, NCGC, NPS, Neuropeptide S Antagonists

Row | Compound | Potency | activity change, negative = inhibition [%]
1 | CCOC(=O)c1cnc(-n2nc(C)cc2C)nc1NC1CCCC1 | 2.82 µM (active) | –
2 | COc1ccc(C(=O)N(Cc2ccco2)Cc2cccs2)c(O)c1 | – | 34.4
3 | COc1ccc(-c2cc(N)n(S(=O)(=O)c3c(F)c(F)c(F)c(F)c3F)n2)cc1OC | 7.08 µM (active) | –
4 | N#Cc1cnn(-c2ncnc3sc4c(c23)CCCC4)c1N | – | -17.2
5 | S=C(Nc1ccccc1)Nc1nccs1 | – | 23.7
6 | CC(=O)n1nc2nc(C)cc(C)c2c1N | – | 6.81
7 | O=C(CSc1n[nH]c(-c2cccnc2)n1)Nc1ccnc2ccccc12 | – | -2.97
8 | C=CCNC(=O)/C(C#N)=C/c1cn(-c2ccccc2)nc1-c1ccc(OC)c([N+](=O)[O-])c1 | – | -2.88
9 | O=C(COC(=O)c1ccccc1C(=O)c1ccc(Cl)c([N+](=O)[O-])c1)NC1CCCCCC1 | 4.47 µM (active) | –
10 | Cc1ccc(S(=O)(=O)Nc2ccccc2CNc2c(C)n(C)n(-c3ccccc3)c2=O)cc1 | – | -20.6
11 | Cc1ccc(-n2ncc3c(NCc4ccc5c(c4)OCO5)ncnc32)c(C)c1 | – | -21.2
12 | CCC(c1nnnn1C1CCCC1)N1CCN(c2ccccc2)CC1 (stereo not given) | – | -5.45
13 | CS(=O)(=O)c1nc(-c2ccccc2)cc(C(F)(F)F)n1 | 7.94 µM (active) | –
14 | COc1ccc(NC(=O)/C(Cl)=C(/Cl)S(=O)Cc2ccc(C)cc2)cn1 (stereo not given) | 2.24 µM (active) | –
15 | CC1CCCc2sc3nc(N4CCN(CCO)CC4)n4ncnc4c3c21 (stereo not given) | – | 17.5
16 | Cn1c(C(=O)NCCN2CCc3ccccc3C2)cc2c(=O)[nH]c3ccccc3c21 | – | 3.7
17 | COc1ccc(OC)c(C2C(C(=O)Nc3nc4ccccc4s3)=C(C)NC3=C2C(=O)CCC3)c1 (stereo not given) | 2.82 µM (active) | –
18 | N=C1c2ccccc2CN1c1ccc(N2CCOCC2)c(S(=O)(=O)Nc2ccc(Cl)cc2)c1 | 1.41 µM (active) | –
19 | C=CCn1c(SCCN2C(=O)c3ccccc3C2=O)nc2scc(-c3ccccc3)c2c1=O | – | -9.23
20 | CCSc1nc2c(c(=O)n1Cc1ccccc1)SC(C)C2 (stereo not given) | – | -2.84

Row | Compound | Potency | activity change, negative = inhibition [%]
21 | Cc1cc2nc3ccc(=[N+](C)C)cc-3sc2cc1N | – | -7.55
22 | Cc1ccc(Cn2cc(SCC(=O)Nc3nccs3)c3ccccc32)cc1 | – | -9.34
23 | CC1CCCCN1S(=O)(=O)c1ccc(C(=O)Nc2sccc2C(N)=O)cc1 (stereo not given) | 12.6 µM (active) | –
24 | c1cncc(-c2nc(-c3ccco3)cs2)c1 | – | -10.1
25 | Cc1cc(C)n(-c2nc(NC(C)C)nc(NC(C)C)n2)n1 | – | 29
26 | CCn1cc(C(=O)NCC2CCCO2)c(=O)c2cc(S(=O)(=O)N3CCCCCC3)ccc21 (stereo not given) | – | 15
27 | O=C1Nc2ccc(S(=O)(=O)N3CCCC3C(=O)O)c3cccc1c23 (stereo not given) | – | -13.6
28 | CN(C)c1nc(=Nc2cccc(Cl)c2)ss1 | – | 5.52
29 | N#CC(C#N)=c1ccc2c(c1)NC1(CCCCC1)N=2 | – | -13.1
30 | Cc1ccc(S(=O)(=O)Nc2cccc3ncccc23)s1 | 3.16 µM (active) | –
31 | C(=C\c1ccccc1)/C=N/N1CCN(c2ccccn2)CC1 | – | -11.5
32 | Nc1ccc(-c2nc3c(Cl)cc(N)cc3[nH]2)cc1 | – | -10.2
33 | Brc1ccc(CSc2ncn[nH]2)cc1 | – | -6.38
34 | CC(C)Cc1nc(N2CCN(C(=O)c3ccccc3)CC2)c(C#N)c2c1CCC2 | – | 16
35 | CCCN1C(=O)/C(=C\C=C2/C=CN(CC)c3ccccc32)SC1=S | – | -24.1
36 | CC(=O)c1sc(N/N=C\c2ccccc2O)nc1C | 1.12 µM (active) | –
37 | O=C(c1ccccc1-c1nc2ccccc2[nH]1)N1CCCCC1 | – | -21.1
38 | CCC(C)n1c(=O)c(C(=O)Nc2ccccc2S(N)(=O)=O)c(O)c2ccccc21 (stereo not given) | – | -2.76
39 | CCCCCN1C=CC=C/C1=C\C=C(C#N)C#N | – | -25.1
40 | Cc1ccc(/C=C2\SC(=S)N(CC(=O)Nc3ncc(Cc4ccccc4Cl)s3)C2=O)cc1 | – | -2.64
